# HepG2 tox = qHTS for Inhibitors of TGF-b: Cytotox Counterscreen. AID 588856, 2011. actives 0.76% (n = 410,000). HepG2 CAGA-GFP viability, ATP luminescence, 18 h. Potency, µM (series often up to 46.1 µM), without a hit: at the top dose activity change, negative = cytotoxicity, hits mostly cytotoxic
#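 CellTiter-Glo luminescence gave cytotoxicity after 18 hours at 37 degrees C. The cells were HepG2 CAGA-GFP in 1% FBS DMEM, stimulated with 500 pg/mL TGF-beta after compound addition. %Activity was normalised to no-cell wells (complete cell-killing) and DMSO (no toxicity), and curves were fitted and classified.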
# A549 tox = Nrf2 qHTS screen for inhibitors: counterscreen for cytotoxicity. A549 ARE-Fluc cells, CellTiter-Fluor viability, 18-24 h. Potency, µM (top dose mostly 46 µM), without a hit: at the top dose activity change, negative = cytotoxicity, hits mostly inhibitors. actives 0.16% (n = 390,000). AID 504648, 2011; further: on the % scale 0 is the no-effect control and ±100 the full control effect
#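 A549 ARE-Fluc cells in 5% FBS OPTI-MEM, 5000 cells/well, rested 2 h then exposed to compounds in concentration-response for 18-24 h at 37 °C. Viability by CellTiter-Fluor fluorescence (Ex 405/Em 525) after 30 min; luciferase luminescence (BugLite, 15 min, RT) read afterwards.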
# TGFb SMAD3 inh = qHTS for Inhibitors of TGF-b; HepG2 CAGA-GFP TGF-b/SMAD3 reporter, GFP fluorescence, 18 h; TGF-beta stimulated, 500 pg/mL final; Potency, µM (doses to about 46.1 µM), inactives show at the top dose activity, negative = inhibition, usual class: inhibitors; actives 1.2% (n = 410,000); further: on the % scale 0 is the no-effect control and ±100 the full control effect; nearly all actives have a fitted effect of over 65% in size
#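 GFP signal (ex488/em500-530) from TGF-beta-stimulated HEPG2 CAGA-GFP cells, 500 pg/mL final, 18 h at 37 degrees C in DMEM plus 1% FBS, normalized to unstimulated and DMSO-stimulated controls.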
# S2 tox = Viability Counterscreen for Primary qHTS for Inhibitors of ATXN expression; S2 cells (HEK-293 line with an ATXN2-luciferase reporter) viability, CellTiter-Fluor protease fluorescence, 24 h; Potency, µM (highest dose often 56.7 µM), most hits filed as cytotoxic; actives 0.49% (n = 400,000); further: nearly all actives have a fitted effect of over 40% in size
# ATXN2 expr inh = Primary qHTS for Inhibitors of ATXN expression | HEK-293 ATXN2-luciferase reporter, luminescence, 24 h | Potency, µM (top dose mostly 57 µM), without a hit: at the top dose activity change, negative = inhibition, hits mostly inhibitors | actives 0.72% (n = 360,000) | AID 1745845, 2022; further: on the % scale 0 is the no-effect control and ±100 the full control effect; nearly all actives have a fitted effect of over 55% in size
#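 ATXN2-luciferase reporter cells (luciferase flanked by upstream and downstream ATXN2 gene portions) were treated 24 h at 37 °C with compounds at up to 57 uM. SteadyGlo luminescence gave expression; GF-AFC fluorescence gave viability.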
# Nrf2 block = Nrf2 qHTS screen for inhibitors. actives 2.1% (n = 360,000). Potency, µM (top dose mostly 46 µM), for the others: top-dose activity change, negative = inhibition, usual class: inhibitors. AID 504444, 2011. A549 ARE-Fluc reporter, luciferase luminescence, 18-24 h; further: on the % scale 0 is the no-effect control and ±100 the full control effect; nearly all actives have a fitted effect of over 60% in size
#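 Two sequential reads on A549 ARE_Fluc cells exposed to compound for 18-24 h: a CellTiter-Fluor fluorescence read for viability, then a luciferase luminescence read for Nrf2/ARE activity.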
# The depositor's hits bear a star; i = inactive; ? = inconclusive; . = not tested or not shown; ! = a repeat was not active. Sampled rows, rich in hits. Any-hit rate of the full collection: about 3.8%. The call rests on the fitted dose curve; in most records, active means well fitted curve in the direction sought with a large enough effect; inconclusive means small, poorly fitted or top-dose-only effect, or another doubt; inactive means no such curve, though single readings can be large; an effect the other way counts as inactive or inconclusive. Potency means the concentration at half of the fitted maximal effect.
SMILES,HepG2 tox,A549 tox,TGFb SMAD3 inh,S2 tox,ATXN2 expr inh,Nrf2 block
Clc1cccc(Cc2c(-c3ccco3)nc3c4ccccc4ccn23)c1,.,.,.,?,61.2%,.
N#Cc1ccc(C(=O)Nc2ccccc2-c2nc3ccccc3s2)c(F)c1,-8.3%,3.5%,-15.6%,i,8.6%,15.9%
CCN1CCN(Cc2ccc(NC(=O)c3ccc(C)c(NC(=O)C(=O)c4c[nH]c5ccccc45)c3)cc2C(F)(F)F)CC1,15.8µM*!,?,17.8µM*,14.1µM*,14.1µM*!,?
CCOC(=O)c1c(C)[nH]c(C)c1S(=O)(=O)N(C)CC(=O)N1CCN(c2cccc(C)c2C)CC1,-33.2%,-1.2%,?,?,0.0%,0.0%
CCOC(=O)C(=Cc1ccc(Br)cc1)C(=O)OCC,14.1µM*,?,17.8µM*,8.91µM*,?,18.4µM*
CC(=O)OCCN1C(=O)c2c(C)nc3ccc(S(=O)(=O)N4CCOCC4)cc3c2C1=O,.,.,.,.,1.7%,.
COc1ccc(-c2cc(C(=O)Nc3c(C(=O)c4ccc(C)cc4)oc4ccccc34)no2)cc1,9.2%,-6.2%,28.1%,.,.,-7.7%
ClC(Cl)(c1nnnn1-c1ccccc1)c1nnnn1-c1ccccc1,11.2µM*,-7.0%,?,?,?,-8.6%
Cn1c(/C=N/Nc2nc3ccccc3[nH]2)nc2ccccc21,-23.8%,0.9%,?,i,52.8%,?
Oc1cc(Nc2cccnc2)cc2cccnc12,-56.8%,-2.3%,?,?,?,4.3%
CNS(=O)(=O)c1cccc(C(=O)OCC(=O)c2c(N)n(C)c(=O)n(C)c2=O)c1,14.8%,-2.4%,-0.3%,i,14.4%,1.5%
Cc1c(C(=O)Nc2ccc(S(=O)(=O)N(C)C3CCN(C)CC3)cc2)oc2ccccc12,-46.7%,-6.8%,?,?,?,-5.7%
O=C1C(=Cc2ccccn2)CCc2ccccc21,12.6µM*,.,10µM*,?,.,.
Cc1ccccc1CN1CCN(CC(=O)NCCCN2CCN(c3ccc(F)cc3)CC2)C1=O,-9.5%,-0.3%,-13.6%,i,-20.2%,11.6µM*
C=C(C)COc1ccc(-c2nc(N)ncc2Oc2ccc(OC)cc2)c(O)c1,11.2µM*,15.7%,?,i,-12.5%,-15.6%
Cc1cccnc1C(NC(=O)C1CCN(CCOc2ccc(F)cc2)CC1)c1ccc(Cl)cc1 (stereo unspecified),11.2µM*,.,?,?,0.0%,.
Cc1ccc(-n2cc(-c3ccccc3)c3c(N4CCCCC4)ncnc32)cc1,-34.1%,11.3%,-6.5%,.,.,.
O=C(COc1ccccc1)NCc1ccccc1,11.0%,0.2%,0.0%,i,13.0%,?
C[N+]1(CCCOC(=O)C2(c3ccccc3)CCCC2)CCOCC1,11.2µM*,-0.8%,?,i,-1.8%,-8.2%
CCc1nc2ccc(C(=O)NC3CCN(C)CC3)cn2c1N(C)CCC(C)C,-39.2%,.,?,i,0.0%,.
NNC(=O)/C(=N/Nc1ccccc1)S(=O)(=O)c1ccc(Cl)cc1,-3.4%,-14.2%,-34.1%,?,14.1µM*,-20.8%
O=C(Cn1ncc(Cl)c(Cl)c1=O)c1ccc(Cl)cc1,17.8µM*,4.0%,?,?,?,5.5%
CN1OC[C@@H]2CN[C@H](c3ccc(-c4cc5ccccc5o4)cc3)C[C@@H]21,-34.0%,.,-16.0%,i,0.199µM*,.
COc1ccc(Nc2cc(C)nc(NCc3ccccc3)n2)cc1,-57.4%,0.0%,12.6µM*,i,-38.2%,?
O=C(NCc1ccc(Cl)cc1)N1CCN(Cc2ccccc2)CC1,4.5%,-15.5%,-14.1%,i,.,23.1µM*
SMILES,HepG2 tox,A549 tox,TGFb SMAD3 inh,S2 tox,ATXN2 expr inh,Nrf2 block
O=C(CSc1ccncc1)Nc1ccc2ccccc2c1,2.3%,-2.6%,-1.4%,i,-3.5%,-5.2%
COc1ccc(C(NCC(=O)NC(C)c2ccc(Cl)cc2)c2ccccc2)cc1 (stereo unspecified),-5.2%,?,?,i,?,14.6µM*
CC(C)N=c1scc(-c2ccco2)n1/N=C/c1ccc(O)c(O)c1,-63.9%,-9.2%,?,31.6µM*,0.0%,-0.4%
COc1cc(CNCc2ccccn2)ccc1OCc1cccc(Cl)c1,-28.0%,-7.1%,9.1%,i,-2.2%,-22.1%
NS(=O)(=O)c1ccc(N/N=C/c2ccc[nH]2)c([N+](=O)[O-])c1,-15.1%,-6.1%,-26.5%,?,.,8.2µM*
CCCCCCNC(=O)c1cn(CC)c2cc(N3CCN(C)CC3)c(F)cc2c1=O,12.6µM*,0.5%,?,?,?,5.3%
Fc1cccc(Cc2c(-c3cccc(Cl)c3)nc3ccc(Cl)cn23)c1,-12.7%,.,?,?,-8.5%,.
CCOC(=O)N1CCN(C(=O)COC(=O)c2ccccc2NCCO)CC1,-2.2%,-5.0%,1.4%,i,0.8%,-10.7%
O=C(Nc1ccc2c(c1)CCCN2C(=O)c1cccs1)c1ccc(F)c(F)c1,-18.7%,-7.0%,?,25.1µM*,?,.
C#CCSc1nnc(-c2cc3c(C(F)(F)F)nn(C)c3s2)n1C,-32.1%,-0.7%,0.0%,i,6.7%,-24.6%
Cc1cccc(N=c2oc3cc(O)ccc3cc2C(N)=O)c1,-20.5%,15.2%,?,.,6.1%,?
COC(=O)c1cc(=O)n(Cc2ccc3c(c2)OCO3)c(=Nc2ccc(F)cc2)s1,-25.9%,-0.7%,-0.5%,i,-30.1%,-3.2%
CCc1ccc(/C=C/C(=O)c2c(C)cc(C)[nH]c2=O)cc1,-61.5%,-22.9%,?,?,?,18.4µM*
CC(C)(C)n1nnnc1C(c1cccs1)N(Cc1cccnc1)Cc1ccccc1Cl (stereo unspecified),-32.0%,?,17.8µM*,?,?,?

# Assay outcomes (PubChem BioAssay)
